The supplement of paper PMC3334620
Over roughly 33,000 sequences, “E-score (-0.5 to 0.5)” has its median near -0.012; the highest 2% begin near 0.27. The entries come from a sample that favours the highest values as a whole.

Target: T1, Vhr1 (UniProt P40522)
T1 sequence: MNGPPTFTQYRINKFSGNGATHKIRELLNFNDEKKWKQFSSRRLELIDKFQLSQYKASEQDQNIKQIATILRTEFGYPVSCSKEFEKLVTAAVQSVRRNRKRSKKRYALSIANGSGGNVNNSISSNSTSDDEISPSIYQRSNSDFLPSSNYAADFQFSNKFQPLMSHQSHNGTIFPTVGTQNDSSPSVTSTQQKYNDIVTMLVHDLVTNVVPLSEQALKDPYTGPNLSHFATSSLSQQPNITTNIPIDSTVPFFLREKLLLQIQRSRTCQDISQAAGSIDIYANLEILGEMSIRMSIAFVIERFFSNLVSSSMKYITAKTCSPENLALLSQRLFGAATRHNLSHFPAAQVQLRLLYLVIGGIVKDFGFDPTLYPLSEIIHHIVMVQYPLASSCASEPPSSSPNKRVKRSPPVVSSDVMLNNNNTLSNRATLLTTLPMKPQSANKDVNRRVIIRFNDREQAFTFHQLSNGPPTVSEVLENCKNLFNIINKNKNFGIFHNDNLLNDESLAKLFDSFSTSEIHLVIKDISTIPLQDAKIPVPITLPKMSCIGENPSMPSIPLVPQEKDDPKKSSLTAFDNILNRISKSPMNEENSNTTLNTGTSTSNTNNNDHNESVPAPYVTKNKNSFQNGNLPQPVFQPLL
Assay: PBM E-score (8-mer binding enrichment) (E-score (-0.5 to 0.5)); higher = stronger / more preferred TF binding
Conditions: protein concentration: 200 nM; construct: GST-full length
How it was run: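 Masliner-normalised scans of fluorescent anti-GST signal were the basis for scoring. That signal came from GST-tagged yeast transcription factors applied at about 100-200 nM to double-stranded universal all-10-mer Agilent arrays on fresh or once-stripped slides. Each ungapped eight-base word, pooled with its reverse complement, received an E-score from the Universal PBM Analysis Suite.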

Sequence	PBM E-score
ATGATATA	0.0327
GACCCTAA	-0.109
AGTTTTTC	-0.152
ACACATGG	0.215
ACCGCGCG	0.336
CGAATCAG	0.344
ATGGCTTC	0.00791
CGTGAGAC	0.0393
AATCTCTC	-0.0867
AACCAATG	0.209
ATCCATCA	0.289
AGACTACT	0.216
CTCACACA	0.299
CATTCGCA	-0.0683
CATCATCG	0.16
ATCCCCGC	0.129
CCCCATGC	-0.0398
CAGTCAAG	0.0145
AAGGGCTC	-0.218
CGGCCAAC	0.0556
TAACAGAA	-0.069
CCAGACGC	-0.029

Sequence	PBM E-score
GGCTGGTA	0.0349
GTAGTCAC	0.441
AAGTGTGA	0.0182
ATGGGTGG	0.242
CGTCCTAA	0.0547
AGTGATAC	0.237
CCGGTCCG	0.112
CCACTCCA	0.0742
GAGAGTAA	0.0595
AATGATTG	0.199
CTCTCAAC	0.00283
CGTCGGCA	0.044
CCCTATCC	-0.0379
CACCCACA	0.241
AGACTGTG	-0.0209
AGCAACTG	0.00583
AAGTTTGT	-0.034
ACATGACA	0.206
GTTAATCA	0.296
GATTGGGC	-0.102
AATCGATG	0.107
AGTCTTGC	0.0289

Sequence	PBM E-score
AGTCATGG	0.458
GAGCGAAA	0.0518
ATAATCAC	0.308
CACCCGCA	-0.0465
AGTCATCC	0.464
CGCGGCTA	-0.0223
AAATCACG	0.173
ACTACTCA	0.238
CCAACGCC	-0.203
CAGAGAGG	-0.086
CGTCAGCC	0.044
CCATTGGG	-0.18
AAAAAAGC	-0.19
GGAGTCCA	0.163
ACCCGATG	0.137
CGCGGGGA	0.292
AATGAATC	0.23
ACTCAATG	0.159
AGTAGTCG	0.292
TCTAGTCA	0.218
CGCACGCC	0.167
CTTCATTC	-0.0777

Sequence	PBM E-score
AAGTCAAA	0.00983
AATCATTG	0.283
GGCAAGCA	-0.224
TCTGCCAA	-0.205
CTGACTCC	0.47
CTCGAGTC	0.235
AGGCAAGG	-0.292
CTGTCACA	0.025
GGGTCAGA	-0.0746
AAGCTACC	0.00426
AGGACTTA	-0.0181
AAGATCAG	0.0101
CGGACTAC	0.0519
ACCATAGG	0.0531
AATTTAGG	0.0535
ACCCGCCC	0.428
CCCATGAG	0.227
GTGGGTCA	0.365
AGCCATGA	0.228
ACCCAGGC	0.302
